Bioassay records (PubChem BioAssay)
Shown are actives, neighbours in structure and some others; about 22% of the full set was active somewhere.
Pf growth 48h = P. falciparum growth inhibition at 48 hours (one generation); P. falciparum luciferase growth in erythrocytes, 48 h; Potency, µM (titrated, usually from 28.7 µM), for inactives: at the highest dose activity change, negative = inhibition, usual class: inhibitors; 310,000 compounds, 5.9% hits; AID 504832; further: potency means the concentration at half of the fitted maximal effect; on the % scale 0 is the no-effect control and ±100 the full control effect
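Parasite viability was followed by luminescence of a genomically integrated firefly luciferase. Cultures held 0.1% parasitemia at 2% hematocrit (final), incubated under 5% CO2 at 37 C.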
Shiga inhibitor = blocks Shiga toxin action in Vero cells; Vero cells, Shiga toxin protein synthesis inhibition reporter; inhibition, % at 38.7 µM; 290,000 compounds, 9.2% hits; in the data active means inhibition mostly above about 28%, no sharp cut-off; inactive means mostly below about 43%; further: 0% is about no effect
CHX counter = counter-screen hit for Shiga toxin inhibitors, cycloheximide. AID 2314. 300,000 compounds, 12% hits. cell reporter, cycloheximide protein synthesis inhibition counterscreen. max response, %; in the data active means max response mostly above about 13%, no sharp cut-off; inactive means mostly below about 14%; further: read at 38.3 µM for the half of the compounds with a filed dose; 0% is about no effect
LmPK inhibitor = blocks Leishmania mexicana pyruvate kinase activity. Q27686. purified LmPK, Kinase-Glo ATP luminescence, 1 h. Potency, µM (titrated, usually from 57.5 µM), for inactives: top-dose activity change, negative = inhibition, most hits filed as inhibitors. 290,000 compounds, 0.37% hits. AID 1721; further: potency means the concentration at half of the fitted maximal effect; on the % scale 0 is the no-effect control and ±100 the full control effect
Target sequence (Q27686 whole entry, looked up): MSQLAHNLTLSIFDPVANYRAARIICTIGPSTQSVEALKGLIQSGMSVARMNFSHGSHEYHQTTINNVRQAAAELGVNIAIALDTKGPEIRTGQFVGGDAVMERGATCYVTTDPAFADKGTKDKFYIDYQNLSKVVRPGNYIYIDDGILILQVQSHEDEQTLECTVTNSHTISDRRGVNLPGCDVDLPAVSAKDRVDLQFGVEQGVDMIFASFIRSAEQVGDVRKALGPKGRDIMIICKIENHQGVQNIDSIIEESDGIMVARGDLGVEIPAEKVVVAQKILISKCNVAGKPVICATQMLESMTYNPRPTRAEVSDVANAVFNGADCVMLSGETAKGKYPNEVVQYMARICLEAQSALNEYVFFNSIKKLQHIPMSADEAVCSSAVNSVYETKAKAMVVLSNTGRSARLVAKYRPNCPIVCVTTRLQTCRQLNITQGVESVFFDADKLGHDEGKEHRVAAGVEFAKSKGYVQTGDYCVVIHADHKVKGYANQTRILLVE
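Screened at intermediate enzyme activity to detect both inhibitors and activators: LmPK at 0.1 nM, with a 0.5 nM enzyme column as activation reference. PEP 0.5 mM, ADP 0.1 mM; ATP detected by luminescence after 1 h.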
Pf growth 96h = P. falciparum growth inhibition at 96 hours. 320,000 compounds, 6.9% hits. Potency, µM (top dose mostly 28.7 µM), inactives show top-dose activity change, negative = inhibition, most hits filed as inhibitors. P. falciparum luciferase reporter growth, 96 h; further: potency means the concentration at half of the fitted maximal effect; on the % scale 0 is the no-effect control and ±100 the full control effect
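Cell-based qHTS: luciferase-tagged P. falciparum in erythrocytes (2% hematocrit, 0.05% parasitemia final) incubated with compounds for 96 hours, 37 C, 5% CO2; luciferase detection reagent then added and luminescence measured.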
Active calls of the source: *; ? = inconclusive; . = no result shown; [ ] = another dose, or the depositor's remark. Unless noted, the call rests on the fitted dose curve; in most records, active means well fitted inhibition curve with a large enough effect; inconclusive means small, poorly fitted or top-dose-only effect, or another doubt; inactive means no such curve, though single readings can be large or run the other way.

SMILES | Pf growth 48h | Shiga inhibitor | CHX counter | LmPK inhibitor | Pf growth 96h
CCc1ccc(NC(=O)c2cc(-c3ccc(OC)cc3)on2)cc1 | . | 41* | 64* | 0% | ?
COc1cccc(NC(=O)c2ccccc2-c2nc(-c3ccc(Cl)cc3)no2)c1 | ? | 62* | 59* | 4% | ?
Cc1cc(C)nc(NC(=NCCc2c[nH]c3ccccc23)NC(=O)c2ccco2)n1 | 6.6µM* | -9 | -3 | -2% | 5.9µM*
COCCn1c(SCC#N)nnc1-c1ccc([N+](=O)[O-])cc1 | -7% | -2 | 11 | -1% | ?
Cc1cccc(CN2CCC(Oc3ccc(C(=O)N4CCCC4)cc3)CC2)n1 | ? | -5 | -1 | -6% | 2.3µM*
O=C(O)C1CCN(S(=O)(=O)Cc2ccccc2)CC1 | 27% | 8 | -2 | -4% | 4%
Cc1nc(NC(=S)NC(=O)c2ccco2)sc1C(=O)N(C)C | 21% | 57 | 32* | -11% | 6%
CCOc1ccc(N(C)S(=O)(=O)c2ccc(C)c(C(=O)NCc3ccccc3OC)c2)cc1 | 12µM* | . | . | . | 9.3µM*
O=C(CCCCCCCC(=O)c1ccccc1)c1ccccc1 | 4% | -5 | 7 | -1% | 14%
COc1cc(C(=O)N/N=C(\C)c2ccc3c(c2)OCO3)cc(OC)c1OC | 7% | -23 | 4 | 3% | 5%
NS(=O)(=O)c1ccc(NC(=S)N2CCN(S(=O)(=O)c3ccc(F)cc3)CC2)cc1 | ? | -14 | -3 | -4% | -2%
C=CCNCCCCOc1ccc(OCc2ccccc2)cc1 | -12% | 60* | 48* | -7% | 0%
COC(=O)c1cccc(NC(=O)COc2cccc([N+](=O)[O-])c2)c1 | 81% | 23 | 16* | 1% | -1%
COc1ccc(CNc2nc(-c3ccccc3)nn2C(=O)c2ccc([N+](=O)[O-])cc2)cc1 | 63% | 75* | 32* | 2% | -23%
Cc1cc(C)c(NC(=O)CS)c(Cl)c1 | -17% | 1 | -5 | 2% | ?
O=C(NC1C(=O)NNC1c1ccccc1)c1ccccc1 (stereo not drawn) | 59% | 116* | 21* | 0% | 48%
COc1ccc(OCCc2nnc(N)s2)cc1 | 24% | -2 | -3 | -1% | 56%
CC1CCc2c(C(=O)NCc3ccccn3)csc2C1 (stereo not drawn) | 33% | 161* | 65* | 1% | ?
O=C(Nc1cccc(S(=O)(=O)N2CCOCC2)c1)c1ccc2c(=O)n3c(nc2c1)CCCCC3 | -28% | 20 | -2 | 7% | ?
O=C(CSc1nc(C(F)(F)F)cc(=O)[nH]1)Nc1cccc2ccccc12 | 32% | . | . | . | -1%
COc1cc(CN2CCc3ccccc3C2)ccc1O | 3% | 54* | 30* | -1% | 7%
CC(C)CN(C(=O)CN(C)C(=O)c1ccco1)c1c(N)n(CC(C)C)c(=O)[nH]c1=O | ? | . | . | . | 11%
O=C(/C=C/c1ccccc1Cl)Nc1ccncc1 | 37% | 67* | 25* | -8% | 34%
CCC1=[N+](CC(=O)c2ccc(C)cc2)CCn2c(C)ccc21 | 3.3µM* | 13 | 23* | -6% | ?
COc1ccc(OCCCC(=O)OC(C)C(=O)Nc2cccc(C(C)=O)c2)cc1 (stereo not drawn) | 7% | -22 | 15* | -6% | 53%
SMILES | Pf growth 48h | Shiga inhibitor | CHX counter | LmPK inhibitor | Pf growth 96h
CN(C)c1ccc(C2SCCN2C(=O)c2ccc([N+](=O)[O-])cc2)cc1 (stereo not drawn) | 12% | -11 | -4 | 5% | 0%
COc1ccc(-c2nc3ccccc3c(=O)n2N)cc1 | 35% | 15 | -2 | -1% | 31%
CCN1CCN(C(=O)C2CC(=O)N(c3ccc(Cl)cc3)C2)CC1 (stereo not drawn) | 14% | -2 | -6 | -9% | -11%
CCN(c1ccccc1)S(=O)(=O)c1ccc(Cl)c(NC(=O)Nc2ccc(Cl)cc2C#N)c1 | ? | 47* | 30* | 4% | -90%
Cc1cccnc1NC(=O)C1CCN(S(=O)(=O)c2c(C)noc2/C=C/c2ccco2)CC1 | ? | 3 | -1 | 1% | ?
Cc1ccc(N(Cc2ccccc2)C(=O)c2cccc(S(=O)(=O)N3CCOCC3)c2)cc1 | 10µM* | . | . | . | 10µM*
N#C/C(=N\Nc1ccccc1F)C(=N)N1CCCCC1 | 455% | 114* | 51* | 1% | 427%
COc1ccccc1CNC(=O)[C@H](C)NC(=O)C1CCN(C(=O)[C@@H](N)CC(C)C)CC1 | 2% | -8 | -3 | -2% | -11%
CC(C)C[C@H]1CN=C(Nc2ccccc2)N1CCC1CCCCC1 | -49% | -10 | -2 | -1% | 9.3µM*
Cc1nc(NC(=O)/C=C/c2ccc(Cl)cc2Cl)sc1C(=O)N(C)C | 15% | 12 | -4 | 2% | ?
O=C(c1noc2c1CCCC2)N1CCC(CO)(Cc2ccccc2Cl)CC1 | ? | -18 | -2 | 1% | 25%
Cc1occc1C(=O)Nc1ccc(OCc2ccccc2)cc1 | -4% | 21 | 4 | 3% | 18%
O=C(CSCc1ccc(Br)cc1)N1CCCC1 | 8% | 27 | 25* | 1% | ?
Cc1cc(C)nc(N/N=C/c2ccc(N3CCOCC3)cc2)n1 | 1% | 2 | -4 | 0% | 24%
CCC(C)c1ccccc1NC(=O)C(C)OC(=O)c1ccco1 (stereo not drawn) | -9% | . | . | . | 25%
COc1cc(OC)c(NC2c3ccccc3C(=O)N2c2cc(C)ccn2)cc1Cl (stereo not drawn) | -12% | -4 | -1 | 2% | 12µM*
Cc1nnc(SCC(=O)Nc2cccc(S(=O)(=O)NC3=NCCCCC3)c2)n1Cc1ccccc1 | -17% | -4 | -1 | 2% | -19%
Cc1ccc2nc(/C=C/c3cccc(F)c3)ccc2c1 | 254% | 90* | 65* | -6% | 287%
CN1CCN(C(=O)CCCN2C(=O)/C(=C/c3ccccc3)SC2=S)CC1 | ? | 13 | 1 | -30% | ?
CCN(Cc1ccccc1)c1ccc(/C=N/N=C(N)N)cc1 | 1.5µM* | -17 | -4 | 1% | 1.7µM*
O=C(Nc1ccccc1)c1c(F)cccc1F | 43% | 43 | 17 | -9% | .
Cc1cc(NC(=O)CCN2CCN(CCO)CC2)ccc1Br | ? | -6 | 0 | -3% | 0%
CN(C)c1nc(NCc2ccccc2)nc(N/N=C/c2ccc(Cl)cc2Cl)n1 | ? | -5 | -2 | 2% | 9.3µM*
CC(NC(=O)C(=O)NCCN1CCN(C(=O)c2ccc([N+](=O)[O-])cc2)CC1)c1ccccc1 (stereo not drawn) | ? | -3 | -4 | -6% | 13%
NC(=O)c1nsc(C(=O)N(c2ccccc2F)C(C(=O)NCc2ccc(F)cc2)c2ccc(O)cc2)c1N (stereo not drawn) | ? | -5 | -2 | 1% | -20%
O=C(NC1CC1)c1ccc(COc2ccc(F)cc2)o1 | ? | 25 | 14 | -5% | ?
